Source: article PMC8384837, “Expanding the binding specificity for RNA recognition by a PUF domain”

Molecular target: PUM1 PUF domain R4-PHG (Homo sapiens, UniProt Q14671 828-1176, N971P;Q975G)
Assay: yeast three-hybrid, YBZ-1, SC-Leu-His + 0.5 mM 3-AT, 4 days
Details: tags: N-Gal4 AD-HA kept; label: inside an RPR1-promoter hybrid RNA with tandem MS2 sites; ssRNA
Outline: (§1)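 The interaction score is the logarithmic change in variant frequency from input to selection. It uses log2, with a pseudocount of 1 for absent variants, and frequencies came from PCR-amplified, Illumina-sequenced repeat regions. The libraries were Pumilio-1 PUF domains randomized at the three base-contacting residues per repeat, co-expressed with matching RNA elements in strain YBZ-1 (LexA–MS2 coat fusion, HIS3 reporter). Plating lasted four days on SC-Leu (input) or SC-Leu-His + 0.5 mM 3-AT (selection).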

Sequence of PUM1 PUF domain R4-PHG (Q14671 828-1176 N971P/Q975G): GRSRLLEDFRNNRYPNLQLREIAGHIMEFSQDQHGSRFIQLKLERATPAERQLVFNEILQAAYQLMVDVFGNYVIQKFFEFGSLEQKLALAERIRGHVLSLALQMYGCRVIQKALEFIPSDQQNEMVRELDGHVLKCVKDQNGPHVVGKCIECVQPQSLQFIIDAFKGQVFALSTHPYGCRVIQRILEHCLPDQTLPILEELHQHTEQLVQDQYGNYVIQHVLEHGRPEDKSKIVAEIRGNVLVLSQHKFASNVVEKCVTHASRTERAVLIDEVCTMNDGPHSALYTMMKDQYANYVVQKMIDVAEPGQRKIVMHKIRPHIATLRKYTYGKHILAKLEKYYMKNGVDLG

Row | Sequence | binding signal
1 | GGCUAGAACUAGUGGAUCCCCCGGCGCCCGGCGGCUCGAGCCCGGGUAAGUGUACAUAGUCUGCAUGCCGCCGGGCGCCAUGCCUGCAGGUCGACUCUAGAAAACAUG | 4.15 log2 enrichment (interaction score)
2 | GGCUAGAACUAGUGGAUCCCCCGGCGCCCGGCGGCUCGAGCCCGGGUAAGUGUAAAUAGUCUGCAUGCCGCCGGGCGCCAUGCCUGCAGGUCGACUCUAGAAAACAUG | 4.7 log2 enrichment (interaction score)
3 | GGCUAGAACUAGUGGAUCCCCCGGCGCCCGGCGGCUCGAGCCCGGGUAAGUGUAUAUAGUCUGCAUGCCGCCGGGCGCCAUGCCUGCAGGUCGACUCUAGAAAACAUG | 4.99 log2 enrichment (interaction score)

Molecular target: PUM1 PUF domain R8-KHN (Homo sapiens, UniProt Q14671 828-1176, N1122K;Y1123H;Q1126N)
Assay: as above
Details: tags: N-Gal4 AD-HA kept; label: inside an RPR1-promoter hybrid RNA with tandem MS2 sites; ssRNA
Outline: as §1

Sequence of PUM1 PUF domain R8-KHN (Q14671 828-1176 N1122K/Y1123H/Q1126N): as the sequence (Q14671 828-1176 N971P/Q975G) above, with P144N, G148Q, N295K, Y296H, Q299N counted along it

Row | Sequence | binding signal
4 | GGCUAGAACUAGUGGAUCCCCCGGCGCCCGGCGGCUCGAGCCCGGGUAAGGGUAAAUAGUCUGCAUGCCGCCGGGCGCCAUGCCUGCAGGUCGACUCUAGAAAACAUG | 2.46 log2 enrichment (interaction score)
5 | GGCUAGAACUAGUGGAUCCCCCGGCGCCCGGCGGCUCGAGCCCGGGUAAGUGUAAAUAGUCUGCAUGCCGCCGGGCGCCAUGCCUGCAGGUCGACUCUAGAAAACAUG | 2.21 log2 enrichment (interaction score)
6 | GGCUAGAACUAGUGGAUCCCCCGGCGCCCGGCGGCUCGAGCCCGGGUAAGCGUAAAUAGUCUGCAUGCCGCCGGGCGCCAUGCCUGCAGGUCGACUCUAGAAAACAUG | 5.43 log2 enrichment (interaction score)
